# Results: PubChem BioAssay (NCI)
# Compounds without any hit were thinned out: in the full panel of roughly 79,000, 15% have a hit. A number with no mark means an inactive call. Calls of active or inactive are those of the source. No stated cut-off is given here; in the data, active means growth inhibition above about 70%; inactive means the rest.
# Key:
# [1] = NCI Yeast Anticancer Drug Screen. Data for the rad50 strain (AID 155);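 further: 0% = growth of vehicle-only cultures of the same strain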; details: S. cerevisiae rad50 strain growth inhibition, stronger effect = higher value
# In short: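 Inhibition values express reduced yeast growth in compound-treated cultures relative to vehicle-treated controls.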
# [2] = NCI Yeast Anticancer Drug Screen. Data for the mec2-1 strain (AID 157); details: S. cerevisiae mec2-1 strain, stronger effect = higher value
# In short: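 Each compound was tested on mec2-1 yeast, a strain altered in DNA damage repair or cell cycle control. Growth inhibition is reported relative to vehicle.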
# [3] = NCI Yeast Anticancer Drug Screen. Data for the sgs1 mgt1 strain (AID 161);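 further: 0% = growth of cultures given vehicle only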; details: S. cerevisiae sgs1 mgt1 strain, stronger effect = higher value
# In short: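 Test agents were incubated with a DNA-repair-mutant yeast strain. Growth was then read and compared against vehicle-treated controls.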
# [4] = NCI Yeast Anticancer Drug Screen. Data for the cln2 rad14 strain (AID 165);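 further: 0% = growth equal to vehicle treated cultures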; details: S. cerevisiae cln2 rad14 strain, stronger effect = higher value
# In short: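 Test compounds were added to cln2 rad14 yeast cultures; inhibition of growth was then determined by comparison with vehicle treatment.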
# [5] = NCI Yeast Anticancer Drug Screen. Data for the bub3 strain (AID 167); details: S. cerevisiae bub3 mutant strain, stronger effect = higher value
# In short: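 Steps: expose the mutant yeast strain to compound; grow alongside vehicle-treated cultures; measure growth; express inhibition against the vehicle cultures.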
# [6] = NCI Yeast Anticancer Drug Screen. Data for the mlh1 rad18 strain (AID 175); details: S. cerevisiae mlh1 rad18 strain growth inhibition, stronger effect = higher value
# In short: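 Inhibition values reflect reduced growth of mutant yeast versus vehicle-treated controls following compound exposure; the mutations affect DNA damage repair.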
# [7] = at 5.0 µM (retest, dose inferred, filed as 0.5)
# [8] = at 50.0 µM (retest, dose inferred, filed as 5.0)
Compound,"growth inhibition [1, 7]","growth inhibition [1, 8]",growth inhibition ([1]; at 50.0 µM),"growth inhibition [2, 7]","growth inhibition [2, 8]",growth inhibition ([2]; at 50.0 µM),"growth inhibition [3, 7]","growth inhibition [3, 8]",growth inhibition ([3]; at 50.0 µM),"growth inhibition [4, 7]","growth inhibition [4, 8]",growth inhibition ([4]; at 50.0 µM),"growth inhibition [5, 7]","growth inhibition [5, 8]",growth inhibition ([5]; at 50.0 µM),"growth inhibition [6, 7]","growth inhibition [6, 8]",growth inhibition ([6]; at 50.0 µM)
O=CC(I)=C(c1ccccc1)c1ccccc1,21%,21%,88.8% (active),13%,13%,92.3% (active),9%,9%,86.4% (active),4%,4%,89.8% (active),-2%,-2%,89.5% (active),21%,21%,86.3% (active)
CCc1cccc(CC)c1N=Nc1c(N)nc(N)[nH]c1=O,-11%,-6%,-4.8%,-23%,-9%,-32%,-11%,6%,39.8%,0%,2%,-21%,-2%,-3%,-19.8%,8%,-30%,-11.7%
NCCCN1c2ccccc2Sc2ccc(Cl)cc21,-7%,75% (active),-10.7%,12%,58%,-25.5%,10%,83% (active),13.4%,0%,20%,-25.7%,-1%,37%,71.9% (active),17%,98% (active),18.1%
O=C1/C(=C/c2ccccc2Cl)COc2ccccc21,30%,97% (active),91.5% (active),-15%,98% (active),93.9% (active),15%,97% (active),90.7% (active),20%,97% (active),90.8% (active),32%,98% (active),90.7% (active),-25%,97% (active),90.2% (active)
CCOC(=O)C(=Cc1ccccc1)C(=O)OCC,20%,92% (active),73% (active),20%,91% (active),88.8% (active),9%,92% (active),92.6% (active),13%,78% (active),69.5%,48%,94% (active),92.2% (active),12%,94% (active),93.3% (active)
O=C(Nn1cc(F)c(=O)[nH]c1=O)C12CC3CC(CC(C3)C1)C2,41%,92% (active),21.8%,20%,96% (active),51.4%,42%,96% (active),91.4% (active),20%,52%,86.1% (active),41%,90% (active),87.5% (active),41%,97% (active),57.9%
C=CCNC(=S)N/N=C(/c1ccccn1)C(C)C,1%,40%,89.8% (active),-1%,36%,98.5% (active),-2%,80% (active),96.9% (active),-4%,28%,91.3% (active),-2%,41%,96.3% (active),-2%,69%,96% (active)
O=C(O)C1C(C(=O)O)C2C(=O)C=CC1N2Cc1ccccc1 (stereo not drawn),11%,46%,79.8% (active),1%,61%,81.2% (active),5%,65%,78.5% (active),-8%,31%,46.3%,21%,73% (active),91.4% (active),3%,76% (active),87.8% (active)
COc1ccccc1CN1CCCN(Cc2ccccc2OC)C1c1ccccc1F,2%,-2%,55.9%,-9%,-11%,43.5%,4%,8%,62.6%,1%,-1%,36.6%,0%,-5%,78.8% (active),16%,16%,41%
COc1ccc(C23OCCN2C(=O)c2ccccc23)cc1 (stereo not drawn),4%,-3%,97% (active),-15%,-6%,97.1% (active),-4%,2%,97.5% (active),-4%,-2%,92.7% (active),-31%,-2%,96.3% (active),-10%,-2%,97.9% (active)
CC(=O)N/N=C/c1ccc([N+](=O)[O-])o1,13%,34%,70.2% (active),2%,22%,43.1%,12%,50%,81.8% (active),5%,13%,35.5%,5%,22%,58.5%,17%,61%,84.8% (active)
